Laboratory results published in PMC12350791.

What follows are substances tested against HNRNPU (UniProt Q00839) (assay: cross-linking mass spectrometry). Conditions: DSBSO, in cells or nuclear extract, not told apart.
Sequence of HNRNPU (Q00839 whole entry): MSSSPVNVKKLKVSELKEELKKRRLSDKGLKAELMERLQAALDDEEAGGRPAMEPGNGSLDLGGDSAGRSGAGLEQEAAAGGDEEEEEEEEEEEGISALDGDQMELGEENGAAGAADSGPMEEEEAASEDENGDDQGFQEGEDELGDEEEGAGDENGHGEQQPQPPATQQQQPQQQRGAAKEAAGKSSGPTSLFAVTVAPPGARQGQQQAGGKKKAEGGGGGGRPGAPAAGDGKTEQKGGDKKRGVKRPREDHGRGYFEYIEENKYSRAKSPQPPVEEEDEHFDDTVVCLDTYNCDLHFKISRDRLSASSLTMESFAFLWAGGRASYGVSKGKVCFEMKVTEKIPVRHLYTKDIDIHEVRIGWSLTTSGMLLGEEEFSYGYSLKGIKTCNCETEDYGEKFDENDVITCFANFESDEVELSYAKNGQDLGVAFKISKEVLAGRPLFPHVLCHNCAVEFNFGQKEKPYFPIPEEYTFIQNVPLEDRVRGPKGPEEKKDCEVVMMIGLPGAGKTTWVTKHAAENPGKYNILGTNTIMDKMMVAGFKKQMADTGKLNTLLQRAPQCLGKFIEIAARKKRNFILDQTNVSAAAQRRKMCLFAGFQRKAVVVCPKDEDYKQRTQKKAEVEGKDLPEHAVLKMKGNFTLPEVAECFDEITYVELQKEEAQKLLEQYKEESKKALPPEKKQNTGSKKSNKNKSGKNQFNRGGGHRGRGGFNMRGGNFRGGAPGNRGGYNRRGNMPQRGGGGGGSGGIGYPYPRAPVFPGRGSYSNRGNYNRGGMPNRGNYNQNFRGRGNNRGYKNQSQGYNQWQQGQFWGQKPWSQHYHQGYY

Sequence of HNRNPR, O43390 (O43390 whole entry): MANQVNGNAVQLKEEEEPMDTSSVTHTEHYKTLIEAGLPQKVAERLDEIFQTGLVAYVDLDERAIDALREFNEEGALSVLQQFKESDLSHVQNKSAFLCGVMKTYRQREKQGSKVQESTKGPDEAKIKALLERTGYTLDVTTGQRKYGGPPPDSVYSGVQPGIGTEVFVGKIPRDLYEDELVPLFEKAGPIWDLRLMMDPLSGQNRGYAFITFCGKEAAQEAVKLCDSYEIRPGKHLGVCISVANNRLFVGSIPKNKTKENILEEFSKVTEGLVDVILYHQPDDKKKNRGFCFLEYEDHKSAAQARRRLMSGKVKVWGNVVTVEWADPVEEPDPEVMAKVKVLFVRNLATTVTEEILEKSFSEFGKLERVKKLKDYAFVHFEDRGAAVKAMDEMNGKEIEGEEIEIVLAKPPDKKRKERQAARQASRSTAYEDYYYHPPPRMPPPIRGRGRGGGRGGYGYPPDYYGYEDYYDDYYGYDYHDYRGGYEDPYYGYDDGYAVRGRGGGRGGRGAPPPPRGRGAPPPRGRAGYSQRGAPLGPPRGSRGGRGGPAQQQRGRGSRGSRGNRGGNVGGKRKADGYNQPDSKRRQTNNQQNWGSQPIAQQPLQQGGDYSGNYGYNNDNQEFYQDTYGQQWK
Sequence of HNRNPDL, O14979 (O14979 whole entry): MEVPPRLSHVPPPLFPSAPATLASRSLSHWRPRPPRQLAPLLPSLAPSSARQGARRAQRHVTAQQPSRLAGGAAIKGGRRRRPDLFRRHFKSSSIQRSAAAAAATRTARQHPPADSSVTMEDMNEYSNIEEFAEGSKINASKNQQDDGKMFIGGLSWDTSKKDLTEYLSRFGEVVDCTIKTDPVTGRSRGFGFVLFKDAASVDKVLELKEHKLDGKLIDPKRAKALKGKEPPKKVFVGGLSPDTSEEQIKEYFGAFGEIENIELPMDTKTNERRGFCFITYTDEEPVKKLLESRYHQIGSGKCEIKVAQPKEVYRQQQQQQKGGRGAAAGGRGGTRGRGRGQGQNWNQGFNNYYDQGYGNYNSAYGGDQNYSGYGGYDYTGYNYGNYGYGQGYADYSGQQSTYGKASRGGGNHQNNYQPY
Sequence of GART, P22102 (P22102 whole entry): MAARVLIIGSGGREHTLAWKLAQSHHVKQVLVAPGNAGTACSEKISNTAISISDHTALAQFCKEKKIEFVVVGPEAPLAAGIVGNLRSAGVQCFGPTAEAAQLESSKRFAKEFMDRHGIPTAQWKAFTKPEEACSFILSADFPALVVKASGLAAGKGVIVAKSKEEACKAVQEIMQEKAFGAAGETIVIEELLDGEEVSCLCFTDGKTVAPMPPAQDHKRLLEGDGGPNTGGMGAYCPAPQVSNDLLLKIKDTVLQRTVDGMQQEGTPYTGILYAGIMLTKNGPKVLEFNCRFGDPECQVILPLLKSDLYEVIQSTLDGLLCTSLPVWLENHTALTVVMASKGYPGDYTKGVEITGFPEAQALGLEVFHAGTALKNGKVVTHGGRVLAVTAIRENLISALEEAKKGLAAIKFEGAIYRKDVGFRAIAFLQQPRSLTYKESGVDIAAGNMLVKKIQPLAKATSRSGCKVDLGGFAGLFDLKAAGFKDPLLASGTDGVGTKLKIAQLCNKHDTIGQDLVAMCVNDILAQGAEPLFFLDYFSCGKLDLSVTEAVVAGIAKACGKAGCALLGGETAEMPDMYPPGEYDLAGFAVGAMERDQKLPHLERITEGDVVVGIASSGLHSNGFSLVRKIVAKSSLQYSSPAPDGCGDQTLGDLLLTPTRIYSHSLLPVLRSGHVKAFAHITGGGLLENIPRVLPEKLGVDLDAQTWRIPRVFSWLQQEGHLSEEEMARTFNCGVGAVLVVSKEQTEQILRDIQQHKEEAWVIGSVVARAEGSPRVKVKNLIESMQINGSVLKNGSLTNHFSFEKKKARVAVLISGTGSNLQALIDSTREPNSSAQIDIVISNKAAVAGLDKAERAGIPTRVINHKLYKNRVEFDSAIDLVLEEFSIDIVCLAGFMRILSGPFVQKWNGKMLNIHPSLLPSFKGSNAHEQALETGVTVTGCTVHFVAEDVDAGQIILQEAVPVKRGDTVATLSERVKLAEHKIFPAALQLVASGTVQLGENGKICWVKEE

Substance | cross-linked residues
HNRNPDL, O14979 | K302 - K352
HNRNPR, O43390 | K359 - K181
GART, P22102 | K251 - K331
